# Results: PMC4081100, “A DNA-binding-site landscape and regulatory network analysis for NAC transcription factors in Arabidopsis thaliana”
# Legend:
# Assay in all cases: universal protein binding microarray (PBM); transcription factors of Arabidopsis thaliana; high values mean tight binding
# Conditions in all cases: protein: recombinant; tags: GST; chain copies: 2; dsDNA, one strand shown
# GST-ANAC092(1-176) = biological target: T1, GST-ANAC092(1-176) (Arabidopsis thaliana, UniProt Q9FKA0 1-176)
# T1 sequence: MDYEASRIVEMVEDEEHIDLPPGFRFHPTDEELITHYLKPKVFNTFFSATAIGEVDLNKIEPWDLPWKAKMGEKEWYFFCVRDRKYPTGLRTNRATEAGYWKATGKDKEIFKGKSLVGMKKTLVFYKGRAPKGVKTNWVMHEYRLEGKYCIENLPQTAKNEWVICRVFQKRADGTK
# Procedure, shortened: (§1)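 Protein amounts were determined by A280 or anti-GST western blot after glutathione–Sepharose 4B purification of GST-tagged proteins induced in cells, with zinc acetate included for zinc-finger proteins. Duplicate runs at 200 to 500 nM final were done on custom all-10-mer Agilent 4 × 180K arrays made double-stranded by primer extension. The normalised enrichment score (E-score) over gapped and ungapped 8-mers is the measure of binding.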
# GST-NTL6(1-168) = GST-NTL6(1-168) (Arabidopsis thaliana, UniProt Q9SCK6 1-168)
# Procedure, shortened: as §1
# GST-ANAC055(1-171) = biological target: T2, GST-ANAC055(1-171) (Arabidopsis thaliana, UniProt Q9LDY8 1-171)
# T2 sequence: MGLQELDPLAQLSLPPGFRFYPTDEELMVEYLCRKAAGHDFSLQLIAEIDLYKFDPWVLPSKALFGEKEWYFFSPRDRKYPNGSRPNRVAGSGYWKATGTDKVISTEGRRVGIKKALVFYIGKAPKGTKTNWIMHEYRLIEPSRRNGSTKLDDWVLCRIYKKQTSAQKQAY
# Procedure, shortened: as §1
# GST-ATAF1 NAC domain = biological target: T3, GST-ATAF1 NAC domain (Arabidopsis thaliana, UniProt Q39013 7-158)
# T3 sequence: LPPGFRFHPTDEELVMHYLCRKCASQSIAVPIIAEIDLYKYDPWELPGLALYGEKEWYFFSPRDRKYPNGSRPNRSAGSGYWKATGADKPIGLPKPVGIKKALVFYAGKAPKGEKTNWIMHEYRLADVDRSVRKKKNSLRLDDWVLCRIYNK
# Procedure, shortened: as §1
# [1] = biological target: T4, GST-ANAC092(1-285) full length (Arabidopsis thaliana, UniProt Q9FKA0 1-285)
# T4 sequence: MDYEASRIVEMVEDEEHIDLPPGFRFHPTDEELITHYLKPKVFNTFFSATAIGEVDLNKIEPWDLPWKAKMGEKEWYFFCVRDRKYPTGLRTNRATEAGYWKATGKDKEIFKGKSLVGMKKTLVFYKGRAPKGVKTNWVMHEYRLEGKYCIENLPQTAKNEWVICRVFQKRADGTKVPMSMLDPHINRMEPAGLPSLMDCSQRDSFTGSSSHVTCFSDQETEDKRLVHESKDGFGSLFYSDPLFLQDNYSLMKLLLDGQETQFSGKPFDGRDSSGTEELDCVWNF
# Procedure, shortened: as §1
# GST-NST2(1-184) = biological target: T5, GST-NST2(1-184) (Arabidopsis thaliana, UniProt Q9M274 1-184)
# T5 sequence: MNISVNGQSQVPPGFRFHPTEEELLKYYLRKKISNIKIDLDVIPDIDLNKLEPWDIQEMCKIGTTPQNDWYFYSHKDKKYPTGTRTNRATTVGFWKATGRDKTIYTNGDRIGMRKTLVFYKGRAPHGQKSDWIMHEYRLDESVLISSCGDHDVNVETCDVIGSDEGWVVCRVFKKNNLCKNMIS
# Procedure, shortened: as §1
# GST-NTL8 NAC domain = biological target: T6, GST-NTL8 NAC domain (Arabidopsis thaliana, UniProt Q9XIN7 14-156)
# T6 sequence: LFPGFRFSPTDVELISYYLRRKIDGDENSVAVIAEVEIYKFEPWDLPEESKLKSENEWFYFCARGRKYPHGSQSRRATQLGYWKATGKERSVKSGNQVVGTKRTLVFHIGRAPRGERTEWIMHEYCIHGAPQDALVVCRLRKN
# Procedure, shortened: as §1
# GST-SND1(1-203) = biological target: T7, GST-SND1(1-203) (Arabidopsis thaliana, UniProt Q9LPI7 1-203)
# T7 sequence: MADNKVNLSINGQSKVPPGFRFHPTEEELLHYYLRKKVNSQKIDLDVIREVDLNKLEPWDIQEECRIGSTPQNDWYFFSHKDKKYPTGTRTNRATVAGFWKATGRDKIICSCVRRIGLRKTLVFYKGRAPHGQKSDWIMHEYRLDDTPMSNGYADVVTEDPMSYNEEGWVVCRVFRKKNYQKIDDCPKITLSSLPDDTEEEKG
# Procedure, shortened: as §1
# GST-VND3 NAC domain = biological target: T8, GST-VND3 NAC domain (Arabidopsis thaliana, UniProt Q9FH59 12-162)
# T8 sequence: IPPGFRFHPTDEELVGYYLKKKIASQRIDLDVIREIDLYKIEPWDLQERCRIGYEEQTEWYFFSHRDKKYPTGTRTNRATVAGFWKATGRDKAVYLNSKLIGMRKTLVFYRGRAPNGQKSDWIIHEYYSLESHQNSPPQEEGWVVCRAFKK
# Procedure, shortened: as §1
# GST-VND7 NAC domain = biological target: T9, GST-VND7 NAC domain (Arabidopsis thaliana, UniProt Q9C8W9 9-158)
# T9 sequence: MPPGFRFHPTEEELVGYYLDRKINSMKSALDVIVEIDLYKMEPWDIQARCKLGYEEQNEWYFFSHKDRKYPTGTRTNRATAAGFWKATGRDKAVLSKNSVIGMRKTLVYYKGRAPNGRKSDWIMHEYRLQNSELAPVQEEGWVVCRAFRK
# Procedure, shortened: as §1
# GST-ANAC019 NAC domain = biological target: T10, GST-ANAC019 NAC domain (Arabidopsis thaliana, UniProt Q9C932 14-162)
# T10 sequence: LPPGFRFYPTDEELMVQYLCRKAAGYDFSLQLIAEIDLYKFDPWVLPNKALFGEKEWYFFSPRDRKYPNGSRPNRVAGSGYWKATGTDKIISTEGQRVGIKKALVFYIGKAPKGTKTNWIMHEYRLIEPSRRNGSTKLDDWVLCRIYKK
# Procedure, shortened: as §1
# GST-NAP(1-166) = biological target: T11, GST-NAP(1-166) (Arabidopsis thaliana, UniProt O49255 1-166)
# T11 sequence: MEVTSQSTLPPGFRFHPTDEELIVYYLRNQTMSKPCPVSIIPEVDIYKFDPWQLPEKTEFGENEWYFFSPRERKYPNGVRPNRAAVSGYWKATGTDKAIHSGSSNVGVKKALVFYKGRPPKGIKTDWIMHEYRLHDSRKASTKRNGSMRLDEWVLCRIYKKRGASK
# Procedure, shortened: as §1
# GST-NTL6(1-168), sequence (Q9SCK6 1-168): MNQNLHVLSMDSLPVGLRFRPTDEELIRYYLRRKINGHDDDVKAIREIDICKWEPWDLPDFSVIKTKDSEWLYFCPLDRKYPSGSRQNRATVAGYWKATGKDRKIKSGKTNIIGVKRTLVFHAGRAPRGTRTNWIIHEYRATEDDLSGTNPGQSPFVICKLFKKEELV
Sequence,binding signal (GST-ANAC092(1-176)) [E-score],binding signal (GST-NTL6(1-168)) [E-score],binding signal (GST-ANAC055(1-171)) [E-score],binding signal (GST-ATAF1 NAC domain) [E-score],binding signal [1] [E-score],binding signal (GST-NST2(1-184)) [E-score],binding signal (GST-NTL8 NAC domain) [E-score],binding signal (GST-SND1(1-203)) [E-score],binding signal (GST-VND3 NAC domain) [E-score],binding signal (GST-VND7 NAC domain) [E-score],binding signal (GST-ANAC019 NAC domain) [E-score],binding signal (GST-NAP(1-166)) [E-score]
AAGCAACC,0.425,0.329,0.0668,0.0659,0.453,0.349,0.301,0.479,0.114,0.136,,
ATGCCGTG,0.417,,0.418,0.35,0.443,,,0.111,0.399,0.447,0.453,0.397
AGAGGAAA,0.115,0.126,,0.0666,0.0695,,0.45,0.144,0.0951,0.0583,,
ACGTGTAC,0.328,,0.286,0.279,0.413,0.201,,0.204,0.267,0.206,0.309,0.278
ACGTCATC,0.418,,0.285,0.291,0.449,0.214,,0.411,0.327,0.273,0.288,0.343
GCGTGTAC,0.403,,0.196,0.19,0.434,0.195,,0.191,0.197,0.193,0.19,0.261
GTACGGAA,0.349,,0.43,0.369,0.376,0.138,,0.221,0.42,0.425,0.458,0.396
GTTGCTTA,0.342,0.425,0.0695,0.0821,0.393,0.327,0.13,0.469,0.0814,0.14,,
GACGTGTA,0.409,,0.341,0.291,0.437,0.193,,0.229,0.354,0.338,0.354,0.327
TGGCGTAA,0.44,,0.127,0.16,0.439,0.346,,0.482,0.191,0.246,0.0928,0.101
TGAAGTAA,0.242,0.377,0.155,0.169,0.323,0.324,0.437,0.424,0.131,0.132,,
CACGTCAC,0.445,,0.396,0.374,0.464,0.217,,0.328,0.362,0.395,0.4,0.344
CACGGCAC,0.462,,0.484,0.432,0.474,0.292,,0.203,0.458,0.485,0.484,0.478
CACGCTTC,0.37,,0.165,0.212,0.437,0.188,,0.232,0.111,0.127,0.184,0.109
ACACGCAT,0.462,,0.335,0.292,0.468,0.242,,0.295,0.351,0.33,0.346,0.332
GAGGAAAA,0.152,0.188,,0.1,0.152,,0.402,0.142,0.12,0.114,,

Sequence,binding signal (GST-ANAC092(1-176)) [E-score],binding signal (GST-NTL6(1-168)) [E-score],binding signal (GST-ANAC055(1-171)) [E-score],binding signal (GST-ATAF1 NAC domain) [E-score],binding signal [1] [E-score],binding signal (GST-NST2(1-184)) [E-score],binding signal (GST-NTL8 NAC domain) [E-score],binding signal (GST-SND1(1-203)) [E-score],binding signal (GST-VND3 NAC domain) [E-score],binding signal (GST-VND7 NAC domain) [E-score],binding signal (GST-ANAC019 NAC domain) [E-score],binding signal (GST-NAP(1-166)) [E-score]
ATGGCGTG,0.443,,0.138,0.17,0.456,0.227,,0.249,0.151,0.155,0.196,0.161
TCACGGAA,0.363,,0.432,0.332,0.381,,,0.219,0.381,0.436,0.465,0.383
CGACACGC,0.316,,0.131,0.188,0.403,,,0.134,0.138,0.198,0.246,0.194
ACGCTAAC,0.43,,0.0694,0.142,0.457,0.289,,0.454,0.127,0.113,0.143,0.0585
GCGTACGC,0.402,,0.265,0.16,0.418,0.251,,0.288,0.0861,0.346,0.287,0.226
ACGTTAAC,0.421,,0.228,0.227,0.438,0.27,,0.412,0.209,0.207,0.257,0.218
ACGTAAAC,0.397,,0.355,0.321,0.43,0.317,,0.404,0.402,0.266,0.427,0.368
TGCACGCA,0.419,,0.255,0.128,0.458,0.211,,0.342,0.289,0.32,0.355,0.265
ATACGTTA,0.443,,0.139,0.273,0.451,0.214,,0.433,0.274,0.146,0.074,0.169
ATTGCTTA,0.273,0.423,,,0.319,0.288,0.0937,0.457,0.16,0.172,,
AAGGGAAA,0.195,0.166,,0.166,0.0848,,0.476,0.117,0.0609,0.0885,,
ACACGCGA,0.461,0.125,,,0.478,0.212,,0.309,0.0551,0.124,,0.147
ACACGTTA,0.482,,0.3,0.35,0.485,0.358,,0.413,0.277,0.237,0.165,0.222
ACGGCACC,0.406,,0.358,0.375,0.452,0.0937,,0.237,0.318,0.333,0.425,0.381
GTGGCGTA,0.439,,0.144,0.235,0.459,0.3,,0.471,0.138,0.0712,0.148,0.0567
